# According to PubChem BioAssay:
# “And” between values parts separate entries of the source, which are not always exact repeats. Equal values may be shown once. The source made the active and inactive calls.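 Rule for the calls, unless noted: active = normalized viability below 100% at a tested concentration; inactive = the rest.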
# Legend:
# [1] = target: 6-phosphogluconate dehydrogenase, decarboxylating (Homo sapiens) (UniProt P52209); assay: 6PGD enzyme inhibitors, primary screen, biochemical, human, recombinant enzyme, NADPH absorbance (AID 1159550;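 active = at least 20% inhibition of 6-phosphogluconate dehydrogenase activity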); conditions: recombinant 6PGD, NADPH absorbance 341 nm; at 10 µM; stronger effect = higher value
# [2] = differential killing of epithelial or mesenchymal cells, primary screen, imaging, PC-3E GFP, TEM4-18 mCherry, co-culture (AID 1345086;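 active = compounds killing one labelled cell type while sparing the other, by normalised counts and ratio limits, not self-fluorescent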;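 for all read-outs here: cells exposed to compound for 72 h before imaging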;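 for red/green cell ratio (normalised): normalised mesenchymal count divided by normalised epithelial count so high means epithelial killing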); conditions: imaging cell counts, at 1 µM; for red/green cell ratio (normalised): actives lie on both sides, counts scaled to control wells, 1 = unselective
# [3] = sensitizers of A549 cells to miR-34 induction, primary screen, imaging, A549 dox-inducible miR-34, nuclei and caspase counts (AID 1347080;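 active = compounds whose cell count with miR-34 switched on is under 0.7 times the count with it off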); conditions: A549 miR-34 inducible, Hoechst nuclei count, 48 h
# [4] = target: Mitogen-activated protein kinase 7 (Homo sapiens) (UniProt Q13164); assay: ERK5 transactivation activators in reporter cells, primary screen, cell-based, HTS (AID 1508626;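 active = luciferase signal above three times the same-plate solvent-only control wells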;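 note: luciferase driven by Gal4-ERK5 fusion binding five Gal4 sites before minimal TATA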); conditions: HeLa Gal4-ERK5 transactivation, 18 h, at 5 µM, stronger effect = higher value
# [5] = viability rescue of complex I mutant cybrids, primary screen, cell-based, galactose medium, ATP luminescence (AID 1645843;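 active = z-score of at least 1.8 in each of two replicates, scored against plate mean and spread of sample wells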;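 note: positive z means more ATP and so rescue of galactose-driven cybrid death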); conditions: complex I mutant cybrid cells, 72 h, stronger effect = higher value
# [6] = hESC survival regulators, cell-based (AID 493140; call rule not given here;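 note: cells exposed to compounds for four days before counting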); conditions: human embryonic stem cell survival screen; stronger effect = higher value
# [7] = survival rescue of mitochondrial mutant cells in low glucose, primary screen, MELAS cybrids, Rieske KO mouse fibroblasts, CellTiter-Glo (AID 1508586;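 active = mean z-score across replicates of 1.96 or higher in either the MELAS or the Rieske mutant cell line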;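 note: z relative to plate mean and SD of compound and empty wells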)
# [8] = ovarian cancer cell viability with rucaparib, profiling panel, oncology-focused library, rucaparib conditional (AID 1508598); conditions: patient-derived ovarian cancer cells, CellTiter-Glo viability, 144 h, stronger effect = lower value
# [9] = target: NAD(+) hydrolase SARM1 (Homo sapiens) (UniProt Q6SZW1); assay: SARM1 TIR NADase inhibitors, cell lysate, NAD-Glo luminescence (AID 1508614;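 active = compound whose remaining NAD level is above about 45 nM, limit read from the data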;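 note: higher remaining NAD means stronger inhibition of SARM1 NADase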); conditions: SAM-TIR HEK293T lysate NADase, at 1 µM, stronger effect = higher value
# [10] = liver-stage malaria parasite growth inhibition, primary screen, cell-based, HepG2, luciferase luminescence, HepG2 viability (AID 624349; in the data active = parasite load remaining mostly below about 12%, no sharp cut-off; inactive = mostly above about 10%;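 note: 100% = mean of DMSO negative control wells on the same plate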); conditions: P. berghei liver stage in HepG2, luciferase luminescence, concentration not given here; parasite load remaining: stronger effect = lower value; viability: measured here: HepG2 viability without parasites
# [11] = measured here: epithelial PC-3E GFP cell survival
# [12] = measured here: mesenchymal TEM4-18 mCherry cell survival
# [13] = stronger effect = lower value, cell number ratio, induced over uninduced
# [14] = measured here: relative caspase fold change +Dox/-Dox
# [15] = measured here: total cells with miR-34 induction, stronger effect = lower value
# [16] = measured here: total cells without miR-34 induction
# [17] = MELAS cybrid survival, CellTiter-Glo 48 h, stronger effect = higher value
# [18] = Rieske KO mouse fibroblast survival, CellTiter-Glo 72 h
# Sequence of 6-phosphogluconate dehydrogenase, decarboxylating (Homo sapiens) (P52209 whole entry, looked up): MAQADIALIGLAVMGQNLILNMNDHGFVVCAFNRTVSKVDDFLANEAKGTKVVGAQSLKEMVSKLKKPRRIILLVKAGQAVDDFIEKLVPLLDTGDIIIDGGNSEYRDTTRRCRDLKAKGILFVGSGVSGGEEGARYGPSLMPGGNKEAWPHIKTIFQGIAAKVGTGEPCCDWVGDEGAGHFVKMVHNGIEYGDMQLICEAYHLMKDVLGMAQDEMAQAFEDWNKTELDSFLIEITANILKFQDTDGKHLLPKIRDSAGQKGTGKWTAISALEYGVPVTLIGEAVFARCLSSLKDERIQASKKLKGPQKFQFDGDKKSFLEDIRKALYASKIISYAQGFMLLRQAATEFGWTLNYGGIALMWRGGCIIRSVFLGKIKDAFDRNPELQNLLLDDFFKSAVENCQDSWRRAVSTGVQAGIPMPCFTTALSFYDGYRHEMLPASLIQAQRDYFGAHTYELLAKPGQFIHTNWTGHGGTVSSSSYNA
# Sequence of Mitogen-activated protein kinase 7 (Homo sapiens) (Q13164 whole entry, looked up, the tested form may be a part): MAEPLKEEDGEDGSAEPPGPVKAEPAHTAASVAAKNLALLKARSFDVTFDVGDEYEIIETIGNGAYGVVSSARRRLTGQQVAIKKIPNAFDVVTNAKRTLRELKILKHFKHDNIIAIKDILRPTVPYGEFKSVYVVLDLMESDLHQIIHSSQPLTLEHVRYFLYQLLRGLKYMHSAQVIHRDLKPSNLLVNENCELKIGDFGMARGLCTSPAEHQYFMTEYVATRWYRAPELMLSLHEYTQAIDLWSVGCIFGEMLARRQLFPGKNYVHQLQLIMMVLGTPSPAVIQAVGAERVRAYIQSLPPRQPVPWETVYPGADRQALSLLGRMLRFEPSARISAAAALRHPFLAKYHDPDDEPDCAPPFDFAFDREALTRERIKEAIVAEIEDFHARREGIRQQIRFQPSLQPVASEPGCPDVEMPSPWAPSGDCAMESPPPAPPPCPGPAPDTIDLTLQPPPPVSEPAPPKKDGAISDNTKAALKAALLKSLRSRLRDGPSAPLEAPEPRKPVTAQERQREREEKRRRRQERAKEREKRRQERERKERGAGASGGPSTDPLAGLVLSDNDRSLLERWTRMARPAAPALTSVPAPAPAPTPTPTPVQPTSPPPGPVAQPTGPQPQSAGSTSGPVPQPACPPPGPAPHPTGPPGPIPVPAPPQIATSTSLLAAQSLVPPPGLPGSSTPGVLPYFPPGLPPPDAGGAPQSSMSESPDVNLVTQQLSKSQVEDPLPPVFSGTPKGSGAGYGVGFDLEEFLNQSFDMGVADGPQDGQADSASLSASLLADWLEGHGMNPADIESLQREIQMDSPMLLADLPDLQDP
# Sequence of NAD(+) hydrolase SARM1 (Homo sapiens) (Q6SZW1 whole entry, looked up): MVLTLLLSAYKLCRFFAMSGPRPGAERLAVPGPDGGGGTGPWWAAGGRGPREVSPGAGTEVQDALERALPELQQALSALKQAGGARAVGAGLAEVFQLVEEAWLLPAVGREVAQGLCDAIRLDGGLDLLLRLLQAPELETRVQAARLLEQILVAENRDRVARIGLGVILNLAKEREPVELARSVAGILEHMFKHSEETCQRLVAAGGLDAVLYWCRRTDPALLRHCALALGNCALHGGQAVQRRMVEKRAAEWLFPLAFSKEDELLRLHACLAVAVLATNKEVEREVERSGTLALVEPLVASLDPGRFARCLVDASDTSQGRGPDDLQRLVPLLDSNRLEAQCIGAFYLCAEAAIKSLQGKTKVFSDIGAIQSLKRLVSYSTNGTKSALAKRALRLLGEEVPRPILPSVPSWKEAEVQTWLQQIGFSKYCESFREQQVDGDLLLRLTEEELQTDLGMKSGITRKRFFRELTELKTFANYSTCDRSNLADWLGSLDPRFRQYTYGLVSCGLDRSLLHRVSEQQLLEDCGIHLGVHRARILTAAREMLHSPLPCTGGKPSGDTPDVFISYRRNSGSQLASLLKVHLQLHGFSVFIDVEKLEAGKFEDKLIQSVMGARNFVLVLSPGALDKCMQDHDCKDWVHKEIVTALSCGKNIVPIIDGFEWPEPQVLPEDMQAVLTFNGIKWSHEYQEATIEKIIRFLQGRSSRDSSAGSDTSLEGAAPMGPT
smiles,measurement,setting,value
C[C@]12CC[C@@H](O)C[C@H]1CCc1ccccc12,inhibition,[1],-3.83% (inactive)
same,red/green cell ratio (normalised),[2],1.08 (inactive)
same,normalised cell number,[2]; [11],1.09
same,normalised cell number,[2]; [12],1.17
CCC/C=C1\OC(=O)C2=C1CCC=C2,inhibition,[1],3.63% (inactive)
same,red/green cell ratio (normalised),[2],1.13 (inactive)
same,normalised cell number,[2]; [11],0.83
same,normalised cell number,[2]; [12],0.94
COc1cc(OC)c2c(=O)cc(-c3ccccc3)oc2c1,inhibition,[1],13.7% (inactive)
same,red/green cell ratio (normalised),[2],0.95 (inactive)
same,normalised cell number,[2]; [11],1.06
same,normalised cell number,[2]; [12],1.01
O=C(O)CCC(=O)OCC(NC(=O)C(Cl)Cl)C(O)c1ccc([N+](=O)[O-])cc1 (configuration not stated),inhibition,[1],1.37% (inactive)
same,red/green cell ratio (normalised),[2],1.01 (inactive)
same,normalised cell number,[2]; [11],1.15
same,normalised cell number,[2]; [12],1.16
CCCCOc1cc(CC2CNC(=O)N2)ccc1OC (configuration not stated),inhibition,[1],1.84% (inactive)
same,red/green cell ratio (normalised),[2],1.01 (inactive)
same,normalised cell number,[2]; [11],1.14
same,normalised cell number,[2]; [12],1.15
same,fold change,[3]; [13],0.994 (inactive) and 1.05 (inactive) and 0.91 (inactive)
same,fold change,[3]; [14],1.87 and 1.3 and 0.769
same,cell count,[3]; [15],10200 and 6130 and 8720
same,cell count,[3]; [16],10300 and 5830 and 9590
same,luciferase signal,[4],60 AU (inactive)
same,z-score,[5],0.26 (inactive) and -0.055 (inactive)
N.N.O=C([O-])C1(C(=O)[O-])CCC1.[Pt+2],inhibition,[1],-2.44% (inactive)
same,red/green cell ratio (normalised),[2],0.96 (inactive)
same,normalised cell number,[2]; [11],1.09
same,normalised cell number,[2]; [12],1.04
COc1c(C)c2c(c(O)c1C/C=C(\C)CCC(=O)O)C(=O)OC2,survival,[6],0.167 (inactive)
same,inhibition,[1],-6.15% (inactive)
same,red/green cell ratio (normalised),[2],0.6 (active)
same,normalised cell number,[2]; [11],0.58
same,normalised cell number,[2]; [12],0.35
same,z-score,[7]; [17],-0.0503
same,z-score,[7]; [18],2.98
same,viability,"[8]; at 0.000305 µM, OCI-C5x cells, with rucaparib 10 µM, 100% = cells with rucaparib alone",117% (inactive)
same,viability,"[8]; at 0.000305 µM, OCI-C5x cells, without rucaparib",124% (inactive)
same,viability,"[8]; at 0.000305 µM, OCI-P5x cells, with rucaparib 20 µM, 100% = cells with rucaparib alone",87.8% (active)
same,viability,"[8]; at 0.000305 µM, OCI-P5x cells, without rucaparib",96% (active)
same,viability,"[8]; at 0.00122 µM, OCI-C5x cells, with rucaparib 10 µM, 100% = cells with rucaparib alone",121% (inactive)
same,viability,"[8]; at 0.00122 µM, OCI-C5x cells, without rucaparib",126% (inactive)
same,viability,"[8]; at 0.00122 µM, OCI-P5x cells, with rucaparib 20 µM, 100% = cells with rucaparib alone",90.6% (active)
same,viability,"[8]; at 0.00122 µM, OCI-P5x cells, without rucaparib",103% (inactive)
same,viability,"[8]; at 0.00488 µM, OCI-C5x cells, with rucaparib 10 µM, 100% = cells with rucaparib alone",129% (inactive)
same,viability,"[8]; at 0.00488 µM, OCI-C5x cells, without rucaparib",128% (inactive)
same,viability,"[8]; at 0.00488 µM, OCI-P5x cells, with rucaparib 20 µM, 100% = cells with rucaparib alone",96.9% (active)
same,viability,"[8]; at 0.00488 µM, OCI-P5x cells, without rucaparib",109% (inactive)
same,viability,"[8]; at 0.0195 µM, OCI-C5x cells, with rucaparib 10 µM, 100% = cells with rucaparib alone",121% (inactive)
same,viability,"[8]; at 0.0195 µM, OCI-C5x cells, without rucaparib",129% (inactive)
same,viability,"[8]; at 0.0195 µM, OCI-P5x cells, with rucaparib 20 µM, 100% = cells with rucaparib alone",95.2% (active)
same,viability,"[8]; at 0.0195 µM, OCI-P5x cells, without rucaparib",112% (inactive)
same,viability,"[8]; at 0.0781 µM, OCI-C5x cells, with rucaparib 10 µM, 100% = cells with rucaparib alone",166% (inactive)
same,viability,"[8]; at 0.0781 µM, OCI-C5x cells, without rucaparib",162% (inactive)
same,viability,"[8]; at 0.0781 µM, OCI-P5x cells, with rucaparib 20 µM, 100% = cells with rucaparib alone",97.4% (active)
same,viability,"[8]; at 0.0781 µM, OCI-P5x cells, without rucaparib",97% (active)
same,viability,"[8]; at 0.313 µM, OCI-C5x cells, with rucaparib 10 µM, 100% = cells with rucaparib alone",180% (inactive)
same,viability,"[8]; at 0.313 µM, OCI-C5x cells, without rucaparib",189% (inactive)
same,viability,"[8]; at 0.313 µM, OCI-P5x cells, with rucaparib 20 µM, 100% = cells with rucaparib alone",85.4% (active)
same,viability,"[8]; at 0.313 µM, OCI-P5x cells, without rucaparib",62.1% (active)
same,viability,"[8]; at 1.25 µM, OCI-C5x cells, with rucaparib 10 µM, 100% = cells with rucaparib alone",128% (inactive)
same,viability,"[8]; at 1.25 µM, OCI-C5x cells, without rucaparib",117% (inactive)
same,viability,"[8]; at 1.25 µM, OCI-P5x cells, with rucaparib 20 µM, 100% = cells with rucaparib alone",70% (active)
same,viability,"[8]; at 1.25 µM, OCI-P5x cells, without rucaparib",40.7% (active)
same,viability,"[8]; at 5 µM, OCI-C5x cells, with rucaparib 10 µM, 100% = cells with rucaparib alone",73.1% (active)
same,viability,"[8]; at 5 µM, OCI-C5x cells, without rucaparib",56.4% (active)
same,viability,"[8]; at 5 µM, OCI-P5x cells, with rucaparib 20 µM, 100% = cells with rucaparib alone",46.2% (active)
same,viability,"[8]; at 5 µM, OCI-P5x cells, without rucaparib",30.7% (active)
same,remaining NAD,[9],10 nM (inactive)
same,luciferase signal,[4],48 AU (inactive)
same,z-score,[5],1.33 (inactive) and 1.68 (inactive)
O=C(O)c1cc(=O)c(O)c2c(O)c(O)ccc2c1,inhibition,[1],31% (active)
same,red/green cell ratio (normalised),[2],0.86 (inactive)
same,normalised cell number,[2]; [11],1.29
same,normalised cell number,[2]; [12],1.11
O=c1ccc2ccc(O)cc2o1,inhibition,[1],5.77% (inactive)
same,red/green cell ratio (normalised),[2],0.88 (inactive)
same,normalised cell number,[2]; [11],1.05
same,normalised cell number,[2]; [12],0.93
CC[C@H](/C=C/C(C)C1CCC2C3CCC4=CC(=O)CC[C@]4(C)C3CC[C@]12C)C(C)C (some centres not stated),inhibition,[1],11.4% (inactive)
same,red/green cell ratio (normalised),[2],0.98 (inactive)
same,normalised cell number,[2]; [11],0.99
same,normalised cell number,[2]; [12],0.97
O=c1cc(-c2ccccc2)oc2cc(O)c(O)c(O)c12,parasite load remaining,[10],140% (inactive)
same,viability,[10],91.4%
same,inhibition,[1],4.11% (inactive)
same,red/green cell ratio (normalised),[2],0.84 (inactive)
same,normalised cell number,[2]; [11],1.08
same,normalised cell number,[2]; [12],0.91
same,fold change,[3]; [13],1.03 (inactive) and 0.801 (inactive) and 0.986 (inactive)
same,fold change,[3]; [14],1.01 and 1.16 and 0.831
same,cell count,[3]; [15],5800 and 6380 and 7810
same,cell count,[3]; [16],5640 and 7960 and 7920
same,z-score,[7]; [17],-0.448 (inactive)
same,z-score,[7]; [18],-1.5
same,luciferase signal,[4],60 AU (inactive)
same,z-score,[5],-0.805 (inactive)
COc1cc2c(cc1OC)[C@@H]1C(=O)c3ccc4c(c3O[C@@H]1CO2)C=CC(C)(C)O4,inhibition,[1],-0.416% (inactive)
same,red/green cell ratio (normalised),[2],0.71 (inactive)
same,normalised cell number,[2]; [11],0.9
same,normalised cell number,[2]; [12],0.64
same,luciferase signal,[4],44 AU (inactive)
CN(C)CCN(Cc1cccs1)c1ccccn1,survival,[6],13.8 (inactive)
same,inhibition,[1],15.9% (inactive)
same,red/green cell ratio (normalised),[2],1.12 (inactive)
same,normalised cell number,[2]; [11],1.1
same,normalised cell number,[2]; [12],1.22
same,fold change,[3]; [13],1.16 (inactive) and 0.855 (inactive) and 0.861 (inactive)
same,fold change,[3]; [14],0.908 and 1.23 and 2.97
same,cell count,[3]; [15],11200 and 8440 and 11600
same,cell count,[3]; [16],9630 and 9870 and 13500
same,z-score,[7]; [17],0.365 (inactive)
same,z-score,[7]; [18],-0.164
same,remaining NAD,[9],10 nM (inactive)
same,luciferase signal,[4],36 AU (inactive)
same,z-score,[5],0.215 (inactive)
